# IL-1B inflam inh: inflammasome signaling inhibition, IL-1 beta readout; THP-1 LPS/ATP IL-1B secretion, AlphaLISA, 16 h; active compounds read low; activity change, % at 57.5 µM; 360,000 compounds, 4.7% hits; in the data active = activity change below about -50%; inconclusive = mostly about -30% to -49%
#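 THP-1 cells pretreated 1 hr with compounds (up to 57.5 uM final), then stimulated with LPS (250 ng/mL final) plus ATP (1.25 mM final); secreted IL-1B measured by AlphaLISA after 16 hr, decreased signal indicating inhibition.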
# VP16 counter: Gal4-VP16 reporter inhibition counter-screen. Drosophila S2 Gal4-VP16 UAS-luciferase, luminescence, 20 h. Potency, µM (series often up to 53.6 µM), most hits filed as inhibitors. 310,000 compounds, 3.5% hits. AID 2546;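 also: Gal4-VP16 expression switched on by copper sulfate through the metallothionein promoter; nearly all actives have a fitted effect of over 50% in size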
# TDP1 cell noCPT: qHTS for Inhibitors of human tyrosyl-DNA phosphodiesterase 1 (TDP1): qHTS in cells in absence of CPT; DT40 Tdp1-/- hTDP1 cells, no CPT, ATP luminescence, 48 h; Potency, µM (top dose mostly 46.2 µM), most hits filed as inhibitors; 420,000 compounds, 15% hits; also: nearly all actives have a fitted effect of over 55% in size
#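 Seeded 400 DT40-hTDP1 cells/well (vehicle DMSO, no 20 nM CPT); pinned compounds; ≥48 hr at 37 °C; CellTiter-Glo luminescence as viability measure.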
# RORg inh: blocks mouse ROR gamma transcriptional activity; 310,000 compounds, 5.4% hits; Potency, µM (doses to about 53.6 µM), usual class: inhibitors; P51450; AID 2551; Drosophila S2 Gal4-RORgamma UAS-luciferase reporter, 20 h; also: nearly all actives have a fitted effect of over 60% in size
# Target sequence (P51450 whole entry, looked up, the tested form may be a part): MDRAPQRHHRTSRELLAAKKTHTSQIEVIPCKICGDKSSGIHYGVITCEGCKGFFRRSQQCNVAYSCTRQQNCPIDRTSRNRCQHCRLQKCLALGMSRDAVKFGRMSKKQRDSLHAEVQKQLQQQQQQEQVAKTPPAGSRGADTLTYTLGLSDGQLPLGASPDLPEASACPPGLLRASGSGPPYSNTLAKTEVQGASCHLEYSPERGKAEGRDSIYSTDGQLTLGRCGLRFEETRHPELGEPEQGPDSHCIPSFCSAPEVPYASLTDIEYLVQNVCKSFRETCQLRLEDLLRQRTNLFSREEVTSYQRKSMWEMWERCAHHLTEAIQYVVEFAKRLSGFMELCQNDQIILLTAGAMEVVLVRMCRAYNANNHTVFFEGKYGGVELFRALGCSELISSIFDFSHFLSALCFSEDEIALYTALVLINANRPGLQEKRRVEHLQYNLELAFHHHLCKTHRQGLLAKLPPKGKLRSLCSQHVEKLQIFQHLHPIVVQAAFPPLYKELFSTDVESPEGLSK
#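 Luciferase reporter read in Schneider cells carrying Gal4-RORγ (mouse) and UAS-Photinus luciferase; cells given compound 1 h before 700 uM copper sulfate induction, then incubated 20 h at ambient temperature.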
# TDP1 cell CPT: growth inhibition of DT40 Tdp1-/-;hTDP1 cells with camptothecin (screen for TDP1 inhibitors); chicken DT40 Tdp1-/-;hTDP1 cells + 20 nM CPT, ATP luminescence, 48 h; Potency, µM (highest dose often 46.2 µM), usual class: inhibitors; 420,000 compounds, 12% hits; AID 686979; also: nearly all actives have a fitted effect of over 55% in size
#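 Chicken DT40 Tdp1-/- cells stably complemented with human TDP1 were seeded at 400 cells/well in medium containing 20 nM camptothecin, exposed to pin-transferred compounds, and grown at 37 °C for at least 48 hr. Viability was read as ATP luminescence.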
# ELG1 repair inh: inhibitors of ELG1-dependent DNA repair in HEK293T cells; HEK293T ELG1-luciferase reporter, luminescence, 16 h; DNA damage induced by 5-fluorouridine; Potency, µM (doses to about 46.1 µM), most hits filed as inhibitors; 330,000 compounds, 2.3% hits; AID 504467; also: nearly all actives have a fitted effect of over 55% in size
#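 Cells (2,000 per well) received 5-fluorouridine plus test compound or DMSO and were incubated 16 hr at 37 °C, 5% CO2. Luciferase activity was read by luminescence 30 min after ONE-Glo addition; signal suppression marked inhibition of damage-induced ELG1 function.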
# Hits are given with their value; i = inactive; ? = inconclusive; nt = no result given; [ ] = remark or other dose. Sampled rows, rich in hits. Any-hit rate of the full collection: about 21%. Unless noted, calls follow the shape of the dose curve; as a rule, active = well fitted curve in the direction sought with a large enough effect; inconclusive = small, poorly fitted or top-dose-only effect, or another doubt; inactive = no such curve, though single readings can be large; an effect the other way counts as inactive or inconclusive.
SMILES,IL-1B inflam inh,VP16 counter,TDP1 cell noCPT,RORg inh,TDP1 cell CPT,ELG1 repair inh
O=C(CN1c2ccccc2Sc2ccccc21)NNC(=O)Nc1cccc(Cl)c1,-88,i,10µM,i,23µM,?
CCCOc1cccc(NC(=O)c2c(-c3ccccc3)noc2C)c1,i,i,?,i,i,?
COc1ccc(CC(=O)Nc2c(C(=O)N3CCN(c4ccccc4)CC3)oc3ccccc23)cc1OC,i,i,?,i,?,?
CCCCN1C(=O)C(CC(=O)NCCc2ccccn2)CC(C(=O)N(C(C)C)C(C)C)=C1C (stereo not drawn),i,nt,?,nt,i,nt
C=CCNCC(=O)N1N=C(c2ccc3ccccc3c2)CC1c1ccc(OC)cc1 (stereo not drawn),i,i,13µM,i,8.2µM,i
Cn1cccc1-c1cc(C(=O)N/N=C/c2cccc(O)c2)[nH]n1,-69.8,i,?,i,?,i
CC#Cc1cc2c(cc1O)CCC1C2CCC2(C)C(O)CCC12 (stereo not drawn),i,nt,2.3µM,nt,2.9µM,nt
COCCNC(=O)Cn1cc(S(=O)(=O)Cc2ccccc2Cl)c2ccccc21,nt,nt,i,nt,i,nt
COc1ccccc1NC(=O)C1=C(C)Nc2ncnn2C1c1cccn1C (stereo not drawn),nt,nt,i,nt,i,nt
CCOc1cc(/C=N/Nc2nc3ccccc3[nH]2)cc(Br)c1OCC(=O)N(C)C,-92,i,13µM,?,10µM,23µM
CCn1c(SCC(=O)Nc2ccc(OC)cc2)nc2nc3c(cc2c1=O)CCCC3,-83,i,23µM,i,?,?
O=C(NCCCN1CCCC1)c1ccc2c(c1)N(Cc1ccccc1F)C(=O)c1ccccc1S2=O (stereo not drawn),i,i,?,i,i,?
Cc1cccc(N2CCN(S(=O)(=O)c3ccc(Cl)nc3)CC2C)c1 (stereo not drawn),i,nt,i,nt,i,i
O=C(O)c1ccc2c(c1)C(=O)N([C@H](Cc1ccc3ccccc3c1)C(=O)O)C2=O,nt,i,nt,i,nt,nt
Cc1csc2nc(COc3ccc(NC(=O)COc4ccccc4F)cc3)cc(=O)n12,nt,nt,15µM,nt,?,nt
CCc1ccc(OCCNC(=O)c2ccccc2SCc2ccc(F)cc2)cc1,i,i,25.9µM,i,?,?
Cc1ccc(C(=O)NC(=S)Nc2ccc(Oc3ccc(Cl)cc3)cc2)cc1,i,?,21µM,0.89µM,?,i
CC(=O)Oc1c(C)cc(Cl)cc1C(=O)Nc1ccc([N+](=O)[O-])cc1Cl,-67,1µM,0.46µM,1µM,0.52µM,?
CC1(C(=O)Nc2ccc3c(c2)OCO3)CCN1Cc1csc2ccccc12 (stereo not drawn),?,nt,?,nt,23µM,nt
Cc1ccc(-c2nnc(Nc3ccc(CC(N)=O)cc3)c3ccccc23)cc1S(=O)(=O)NCC1CCCO1 (stereo not drawn),?,i,i,i,i,?
COc1cccc(-c2cnc(C(O)c3cccc(CN4CCCCC4)c3)[nH]2)c1 (stereo not drawn),i,nt,i,nt,?,nt
COc1ccc(OC)c(CNC(=O)c2ccc3c(c2)c(C)c(C)n3Cc2ccc(Cl)cc2)c1,nt,nt,?,nt,16.4µM,nt
O=C(COC(=O)c1cc([N+](=O)[O-])ccc1NCCO)Nc1ccc2c(c1)OCO2,i,i,i,i,i,?
Nc1nc(Nc2ccccc2)nc(N2CCOCC2)c1[N+](=O)[O-],i,i,i,?,i,i
Cc1c2cnn(-c3ccccc3)c(=O)c2c(C)n1CC(=O)NCc1ccc(Cl)cc1,nt,nt,i,nt,i,nt
SMILES,IL-1B inflam inh,VP16 counter,TDP1 cell noCPT,RORg inh,TDP1 cell CPT,ELG1 repair inh
COc1ccc(C(=O)Nc2ccc(N3CCN(C(=O)c4ccccc4)CC3)cc2)cc1[N+](=O)[O-],?,i,?,i,15µM,?
Cc1noc(C)c1S(=O)(=O)Nc1ccc(C(=O)N2CCN(c3ccc(Cl)cc3)CC2)cc1,i,i,16µM,?,?,?
CCC1Sc2ccc(S(=O)(=O)Nc3cc(OC)cc(OC)c3)cc2NC1=O (stereo not drawn),i,i,?,i,16µM,?
CC1=NCCN1S(=O)(=O)c1c(C(C)C)cc(C(C)C)cc1C(C)C,-58,?,?,i,i,?
CCOC(=O)c1sc(NC(=O)CCSC)nc1C,i,i,?,i,?,?
CCC(=O)N(Cc1cc2ccccc2[nH]c1=O)c1ccccc1OC,i,i,i,i,i,i
CCN(C[C@H]1N[C@@](CC)(C(=O)OC)[C@H]2C(=O)N(C)C(=O)[C@@H]12)S(=O)(=O)c1ccc(C(C)(C)C)cc1,i,nt,?,nt,?,i
CN(CC(=O)Nc1ccc(Cl)c(C(F)(F)F)c1)C(=O)C1(c2ccccc2)CC1,-56.7,nt,16.4µM,nt,?,?
Cc1ccc(-c2cnc(C3CC3)o2)cc1S(=O)(=O)Nc1ccc(F)cc1Cl,nt,nt,25.9µM,nt,?,nt
COCCCNC(=O)Cn1cnc2c(OCc3ccccc3)ncnc21,i,nt,i,nt,i,i
CC(C)CSc1ccccc1NC(=O)c1sc2nc(-c3ccncc3)ccc2c1N,nt,nt,7.3µM,nt,5.8µM,nt
Cc1cccc(N2CCN(C(=O)c3ccc(CS(=O)(=O)c4ccccc4C)o3)CC2C)c1 (stereo not drawn),i,?,i,i,?,9.2µM
Nc1nc2n[nH]nc2c(=O)[nH]1,i,i,7.3µM,i,7.3µM,nt
O=C1NC[C@H](CCCCN2CCN(Cc3ccccc3)C(=O)C2=O)N(CCc2ccccc2)C1=O,i,nt,i,nt,i,nt
Cc1cc2nc(-c3ccc[nH]c3=O)[nH]c2cc1C,i,6.31µM,10.3µM,7.94µM,7.31µM,?
CC(=O)Oc1c(Cl)cc(N(C(C)=O)S(=O)(=O)c2ccccc2)c2ccccc12,i,nt,4.61µM,nt,10.3µM,nt
Cc1oc(C)c2c(=O)ccc3c(c12)OC(N)=C(C#N)C3c1ccccc1 (stereo not drawn),i,?,?,i,?,i
CCCc1cc(N2CCN(c3ccccc3F)CC2)n2cnnc2n1,nt,nt,26µM,nt,18µM,nt
Cc1ccc(S(=O)(=O)NNC(=S)NCCc2ccccc2)cc1,i,?,i,11µM,i,i
Fc1ccc(-c2nn(-c3ccc(Cl)cc3)c3c2cnc2ccc(F)cc23)cc1,nt,nt,i,nt,i,nt
COCCn1c(=S)[nH]c2cc(C(=O)N3CCN(C4CCCCC4)CC3)ccc2c1=O,i,nt,?,nt,?,nt
CN1CCC(N(C)C(=O)c2ccc(Cl)c(S(=O)(=O)Nc3cc(Cl)ccc3Cl)c2)CC1,i,nt,i,nt,i,i
Cc1cccc(-n2nnnc2SCC(=O)NCC2(N3CCOCC3)CCCCC2)c1C,i,nt,21µM,nt,18µM,?
O=C(O)c1ccc(S(=O)(=O)N(Cc2ccccc2)C2CCCCC2)cc1,i,i,i,i,i,i
CCOC(=O)c1ccc(N=Cc2nc(-c3ccccc3)oc2OC(C)=O)cc1,i,i,6.5µM,i,9.2µM,?
CCOC(=O)C(=O)c1c(-c2ccccc2)nc2ccccn12,i,i,?,i,?,i
Cc1cccc(CSC2=NCCN2C(=O)c2ccc(S(=O)(=O)N(C)C)cc2)c1,i,i,23µM,i,?,?
O=C(Nc1ccc2c(c1)OCO2)Nc1ccccc1F,?,i,5.8µM,i,9.2µM,?
Cc1cc(C(F)F)n2nc(C(=O)Nc3ccc(F)cc3F)nc2n1,i,i,i,i,i,i

# Screening results (PubChem)
